According to the supplement of paper PMC12645437, “Orthogonal IMiD-Degron Pairs Induce Selective Protein Degradation in Cells” (ACS Chemical Biology, 2025):
The full ranking holds about 8,300 sequences; the median of “log2 fold change of degron read counts, EGFP-low vs EGFP+ sorted cells (limma voom), compound-induced degradation” is about -1.1, and the highest 2% start at about 3.2. What follows is part of a selection rich in the highest values, with near analogues and random picks from the rest.

T1: CRBN, Q96SW2
T1 chain: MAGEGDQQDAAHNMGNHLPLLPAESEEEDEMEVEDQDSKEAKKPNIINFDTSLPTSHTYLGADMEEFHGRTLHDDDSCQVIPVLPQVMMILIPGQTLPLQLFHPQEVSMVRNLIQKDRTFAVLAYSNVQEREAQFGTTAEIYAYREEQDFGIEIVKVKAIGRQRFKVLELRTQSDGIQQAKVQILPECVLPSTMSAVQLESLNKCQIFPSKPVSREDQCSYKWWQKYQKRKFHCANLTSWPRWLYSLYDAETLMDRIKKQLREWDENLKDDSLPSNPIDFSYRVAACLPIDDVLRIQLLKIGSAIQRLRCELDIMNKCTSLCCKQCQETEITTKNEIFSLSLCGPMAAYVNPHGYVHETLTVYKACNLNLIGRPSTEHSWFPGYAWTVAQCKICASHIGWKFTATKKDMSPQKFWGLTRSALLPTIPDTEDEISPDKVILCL


Molecular target: T1, CRBN, Q96SW2
Experiment: log2 fold change of degron read counts, EGFP-low vs EGFP+ sorted cells (limma voom), compound-induced degradation; higher = more compound-induced degradation of the degron-EGFP fusion; degrons are variants of IKZF1/3 zinc finger 2; compound dose not given here
Details: Jurkat, 18 h
[1] = compound: compound 19 (5-tert-butyl-thalidomide)
[2] = compound: compound 22 (5-morpholino-thalidomide)
[3] = compound: compound 33 (diphenyl IMiD analogue)
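Further: pooled lentiviral library of zinc finger degron-EGFP fusions in mCherry-positive Jurkat cells, FACS-sorted after compound exposure, with degron abundance counted by next-generation sequencing.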

Row | Sequence | log2 fold change of degron read counts [1] | log2 fold change of degron read counts [2] | log2 fold change of degron read counts [3] | log2 fold change of degron read counts (compound: thalidomide)
1 | FYCPQCGAHFTQKGNLLRHIKL [46F_47Y_49P_50Q_52G_53A_54H_55F_67L_, Q9UKT9] | 0.451 | 1.45 | 1.13 | -0.932
2 | FFCPQCGAEFTQKGNLLRHIKL [46F_47F_49P_50Q_52G_53A_54E_55F_67L_, Q9UKT9] | -0.388 | -1.02 | -0.943 | -1.93
3 | FMCPQCGAEFTQKGNLLRHIKL [46F_47M_49P_50Q_52G_53A_54E_55F_67L_, Q9UKT9] | -2.82 | -2.55 | 0.714 | -1.49
4 | FACEICGHVFTQKGNLLRHIKL [46F_47A_49E_50I_52G_53H_54V_55F_67L_, Q9UKT9] | -2.8 | -3.22 | -3.16 | -2.72
5 | FKCPVCGAYFTQKGNLLRHIKL [46F_47K_49P_50V_52G_53A_54Y_55F_67L_, Q9UKT9] | -2.09 | -2.57 | -2.35 | -1.29
6 | FDCDVCGADFTQKGNLLRHIKL [46F_47D_49D_50V_52G_53A_54D_55F_67L_, Q9UKT9] | -3.06 | -3.05 | -2.88 | -2.92
7 | FGCDVCGAVFTQKGNLLRHIKL [46F_47G_49D_50V_52G_53A_54V_55F_67L_, Q9UKT9] | -0.0514 | -0.272 | 0.863 | -1.24
8 | FICNQCGADFTQKGNLLRHIKL [46F_47I_49N_50Q_52G_53A_54D_55F_67L_, Q9UKT9] | -3.68 | -3.02 | -3.36 | -3.07
9 | FNCEVCGAKFTQKGNLLRHIKL [46F_47N_49E_50V_52G_53A_54K_55F_67L_, Q9UKT9] | 1.99 | 0.318 | -2.12 | 0.139
10 | FVCEVCGAKFTQKGNLLRHIKL [46F_47V_49E_50V_52G_53A_54K_55F_67L_, Q9UKT9] | 0.611 | 1.89 | 0.0419 | 2.73
11 | FCCEVCGAKFTQKGNLLRHIKL [46F_47C_49E_50V_52G_53A_54K_55F_67L_, Q9UKT9] | 3.23 | 2.43 | -0.571 | 2.71
12 | FFCEVCGAKFTQKGNLLRHIKL [46F_47F_49E_50V_52G_53A_54K_55F_67L_, Q9UKT9] | 3.53 | 3.42 | 1.26 | 1.64
13 | FYCEVCGAKFTQKGNLLRHIKL [46F_47Y_49E_50V_52G_53A_54K_55F_67L_, Q9UKT9] | 3.48 | 3.66 | 1.65 | 1.54
14 | FHCEVCGAKFTQKGNLLRHIKL [46F_47H_49E_50V_52G_53A_54K_55F_67L_, Q9UKT9] | 2.92 | 1.93 | -0.596 | 0.387
15 | FNCSVCGHVFTQKGNLLRHIKL [46F_47N_49S_50V_52G_53H_54V_55F_67L_, Q9UKT9] | -2.33 | -2.79 | -2.91 | -2.16
16 | FGCDICGALFTQKGNLLRHIKL [46F_47G_49D_50I_52G_53A_54L_55F_67L_, Q9UKT9] | 0.711 | -0.455 | 0.626 | -1.25
17 | FECPICGREFTQKGNLLRHIKL [46F_47E_49P_50I_52G_53R_54E_55F_67L_, Q9UKT9] | -3.21 | -2.49 | -0.551 | 0.22
18 | FFCDVCGAMFTQKGNLLRHIKL [46F_47F_49D_50V_52G_53A_54M_55F_67L_, Q9UKT9] | 1.26 | 0.949 | -0.289 | -2.16
19 | LCCPICGFECTQKGNLLRHIKL [46L_47C_49P_50I_52G_53F_54E_55C_67L_, Q9UKT9] | 0.863 | 1.38 | 1.36 | 2.2
20 | LDCEICGFCCTQKGNLLRHIKL [46L_47D_49E_50I_52G_53F_54C_55C_67L_, Q9UKT9] | -1.71 | -2.74 | -1.75 | -1.36
21 | LVCEICGFCCTQKGNLLRHIKL [46L_47V_49E_50I_52G_53F_54C_55C_67L_, Q9UKT9] | 1.06 | 1.69 | 1.86 | 2.44
22 | LFCEICGFCCTQKGNLLRHIKL [46L_47F_49E_50I_52G_53F_54C_55C_67L_, Q9UKT9] | 3.37 | 3.39 | 2.01 | 1.32
23 | LYCEICGFCCTQKGNLLRHIKL [46L_47Y_49E_50I_52G_53F_54C_55C_67L_, Q9UKT9] | 3.35 | 3.28 | 3.07 | 1.36
24 | LSCEICGFCCTQKGNLLRHIKL [46L_47S_49E_50I_52G_53F_54C_55C_67L_, Q9UKT9] | 1.68 | 1.58 | 0.957 | 0.73
25 | LWCEICGFCCTQKGNLLRHIKL [46L_47W_49E_50I_52G_53F_54C_55C_67L_, Q9UKT9] | 2.9 | 3.31 | 2.14 | 0.752
26 | LCCEICGFCCTQKGNLLRHIKL [46L_47C_49E_50I_52G_53F_54C_55C_67L_, Q9UKT9] | 0.944 | 0.646 | 1.13 | 1.21
27 | LNCEICGFCCTQKGNLLRHIKL [46L_47N_49E_50I_52G_53F_54C_55C_67L_, Q9UKT9] | 0.295 | -0.862 | -1.01 | -0.716
28 | LACEICGFCCTQKGNLLRHIKL [46L_47A_49E_50I_52G_53F_54C_55C_67L_, Q9UKT9] | 2.01 | 0.96 | -0.0283 | -0.106
